Data from PubChem BioAssay (NCI).
Compounds without any hit were thinned out: in the full panel of roughly 79,000, 15% have a hit. Unmarked numbers belong to inactive results. Activity calls are given as the source filed them. Rule as the data show it: active = growth inhibition above about 70%; inactive = the rest.

Tests used:
[1] = NCI Yeast Anticancer Drug Screen. Data for the rad52 strain (AID 147);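 also: 0% = growth of vehicle-treated control cultures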; conditions: S. cerevisiae rad52 mutant growth inhibition, active compounds read high
Summary of the method: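 DNA repair-defective yeast; compound exposure; growth scored against vehicle controls.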

[2] = NCI Yeast Anticancer Drug Screen. Data for the wt1 strain (AID 149);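 also: 0% = growth of vehicle-treated wt1 cultures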; conditions: S. cerevisiae wt1 strain (SPY 50644) growth inhibition, active compounds read high
Summary of the method: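 wt1 yeast, compound-treated; % growth inhibition vs vehicle control.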

[3] = NCI Yeast Anticancer Drug Screen. Data for the mgt1 strain (AID 153); conditions: S. cerevisiae mgt1 mutant growth inhibition, active compounds read high
Summary of the method: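 Growth inhibition relative to vehicle controls was scored for the mgt1 yeast strain after compound exposure.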

[4] = NCI Yeast Anticancer Drug Screen. Data for the rad50 strain (AID 155);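 also: 0% = growth of vehicle-only cultures of the same strain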; conditions: S. cerevisiae rad50 strain growth inhibition, active compounds read high
Summary of the method: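 Genetically altered yeast (DNA repair pathway); compound treatment; growth inhibition vs vehicle ctrl.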

[5] = NCI Yeast Anticancer Drug Screen. Data for the mec2-1 strain (AID 157); conditions: S. cerevisiae mec2-1 strain, active compounds read high
Summary of the method: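 Growth inhibition is read against vehicle-treated controls after compound exposure of the mec2-1 yeast strain, which is defective in DNA damage repair or cell cycle control.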

[6] = NCI Yeast Anticancer Drug Screen. Data for the rad14 strain (AID 159);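 also: 0% = growth of vehicle-treated control cultures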; conditions: S. cerevisiae rad14 strain growth inhibition, active compounds read high
Summary of the method: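 Test compounds were applied to a repair-deficient yeast strain. Its growth was then compared with that of cultures given vehicle alone, and inhibition was expressed relative to those controls.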

[7] = NCI Yeast Anticancer Drug Screen. Data for the sgs1 mgt1 strain (AID 161);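 also: 0% = growth of cultures given vehicle only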; conditions: S. cerevisiae sgs1 mgt1 strain, active compounds read high
Summary of the method: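 Yeast cells carrying a defined DNA-repair defect were exposed to test compounds. Growth inhibition was measured relative to vehicle-treated controls.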

[8] = NCI Yeast Anticancer Drug Screen. Data for the CLN2oe strain (AID 163);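 also: 0% = growth of vehicle-only control cultures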; conditions: S. cerevisiae CLN2oe strain, active compounds read high
Summary of the method: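 Compound-treated yeast; growth vs vehicle ctrl = % inhibition. Genetically altered strain (cell-cycle control).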

[9] = NCI Yeast Anticancer Drug Screen. Data for the cln2 rad14 strain (AID 165);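 also: 0% = growth equal to vehicle treated cultures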; conditions: S. cerevisiae cln2 rad14 strain, active compounds read high
Summary of the method: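 Growth inhibition, relative to vehicle-treated controls, is the read-out. The test organism is a yeast strain with defined genetic alterations, cln2 rad14.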

[10] = NCI Yeast Anticancer Drug Screen. Data for the bub3 strain (AID 167); conditions: S. cerevisiae bub3 mutant strain, active compounds read high
Summary of the method: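 Yeast carrying a defined mutation is treated with each compound, and growth is compared with that of vehicle-exposed cells to give inhibition.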

[11] = NCI Yeast Anticancer Drug Screen. Data for the wt2 strain (AID 169);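 also: 0% = growth of vehicle-treated yeast cultures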; conditions: S. cerevisiae wt2 strain growth inhibition, active compounds read high
Summary of the method: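 Compound exposure of yeast; growth compared with vehicle controls; inhibition reported.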

[12] = NCI Yeast Anticancer Drug Screen. Data for the mlh1 strain (AID 171);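 also: 0% = growth of vehicle-treated control cultures of the same strain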; conditions: S. cerevisiae mlh1 strain growth inhibition, active compounds read high
Summary of the method: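 Compounds are applied to a genetically altered yeast strain, and its growth is compared with that of vehicle-treated cultures to give percent inhibition.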

[13] = NCI Yeast Anticancer Drug Screen. Data for the sgs1 strain (AID 173);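 also: 0% = growth of vehicle-only control cultures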; conditions: S. cerevisiae sgs1 mutant, active compounds read high
Summary of the method: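 Compounds applied to genetically altered yeast; growth compared with vehicle-treated cultures to give % inhibition.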

[14] = NCI Yeast Anticancer Drug Screen. Data for the mlh1 rad18 strain (AID 175); conditions: S. cerevisiae mlh1 rad18 strain growth inhibition, active compounds read high
Summary of the method: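 Cells of a genetically altered yeast strain, deficient in DNA damage repair, were treated with compound. Their growth was then compared with that of vehicle-treated cultures to give inhibition.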

[15] = NCI Yeast Anticancer Drug Screen. Data for the rad18 strain (AID 177); conditions: S. cerevisiae rad18 mutant growth inhibition, active compounds read high
Summary of the method: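 Compounds are applied to a repair-deficient yeast strain, and growth is compared with that of vehicle-treated cultures to give percent inhibition.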

[16] = NCI Yeast Anticancer Drug Screen. Data for the rad50EPP+ strain (AID 151);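 also: 0% = growth of vehicle-treated control cultures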; conditions: S. cerevisiae rad50 mutant strain, active compounds read high
Summary of the method: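 rad50EPP+ yeast treated with test compounds. Readout: growth vs vehicle control.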

[17] = at 5.0 µM (retest, dose inferred, filed as 0.5)
[18] = at 50.0 µM (retest, dose inferred, filed as 5.0)

COc1ccc2cc3c4cc5c(cc4cc[n+]3cc2c1OC)OCO5
growth inhibition ([1]; at 1.2 µM): 22% | growth inhibition ([1]; at 3.7 µM): 48% | growth inhibition ([1]; at 11.0 µM): 75% (active) | growth inhibition ([1]; at 33.0 µM): 94% (active) | growth inhibition ([1]; at 100.0 µM): 97% (active) | growth inhibition ([2]; at 1.2 µM): 8% | growth inhibition ([2]; at 3.7 µM): 29% | growth inhibition ([2]; at 11.0 µM): 50% | growth inhibition ([2]; at 33.0 µM): 84% (active) | growth inhibition ([2]; at 100.0 µM): 95% (active) | growth inhibition ([3]; at 1.2 µM): 15% | growth inhibition ([3]; at 3.7 µM): 39% | growth inhibition ([3]; at 11.0 µM): 62% | growth inhibition ([3]; at 33.0 µM): 89% (active) | growth inhibition ([3]; at 100.0 µM): 97% (active) | growth inhibition ([4]; at 1.2 µM): 33% | growth inhibition ([4]; at 3.7 µM): 70% (active) | growth inhibition [4, 17]: 76% (active) | growth inhibition ([4]; at 11.0 µM): 88% (active) | growth inhibition ([4]; at 33.0 µM): 94% (active) | growth inhibition [4, 18]: 96% (active) | growth inhibition ([4]; at 50.0 µM): 97.1% (active) | growth inhibition ([4]; at 100.0 µM): 97% (active) | growth inhibition ([5]; at 1.2 µM): 9% | growth inhibition ([5]; at 3.7 µM): 32% | growth inhibition [5, 17]: 57% | growth inhibition ([5]; at 11.0 µM): 55% | growth inhibition ([5]; at 33.0 µM): 89% (active) | growth inhibition [5, 18]: 97% (active) | growth inhibition ([5]; at 50.0 µM): 92.2% (active) | growth inhibition ([5]; at 100.0 µM): 97% (active) | growth inhibition ([6]; at 1.2 µM): 18% | growth inhibition ([6]; at 3.7 µM): 46% | growth inhibition ([6]; at 11.0 µM): 78% (active) | growth inhibition ([6]; at 33.0 µM): 96% (active) | growth inhibition ([6]; at 100.0 µM): 98% (active) | growth inhibition [7, 17]: 68% | growth inhibition [7, 18]: 97% (active) | growth inhibition ([7]; at 50.0 µM): 93.3% (active) | growth inhibition ([8]; at 1.2 µM): 13% | growth inhibition ([8]; at 3.7 µM): 29% | growth inhibition ([8]; at 11.0 µM): 49% | growth inhibition ([8]; at 33.0 µM): 79% (active) | growth inhibition ([8]; at 100.0 µM): 97% (active) | growth inhibition [9, 17]: 55% | growth inhibition [9, 18]: 94% (active) | growth inhibition ([9]; at 50.0 µM): 89.2% (active) | growth inhibition ([10]; at 1.2 µM): 6% | growth inhibition ([10]; at 3.7 µM): 19% | growth inhibition [10, 17]: 43% | growth inhibition ([10]; at 11.0 µM): 46% | growth inhibition ([10]; at 33.0 µM): 88% (active) | growth inhibition [10, 18]: 96% (active) | growth inhibition ([10]; at 50.0 µM): 97.6% (active) | growth inhibition ([10]; at 100.0 µM): 98% (active) | growth inhibition ([11]; at 1.2 µM): 38% | growth inhibition ([11]; at 3.7 µM): 32% | growth inhibition ([11]; at 11.0 µM): 62% | growth inhibition ([11]; at 33.0 µM): 87% (active) | growth inhibition ([11]; at 100.0 µM): 97% (active) | growth inhibition ([12]; at 1.2 µM): 12% | growth inhibition ([12]; at 3.7 µM): 31% | growth inhibition ([12]; at 11.0 µM): 53% | growth inhibition ([12]; at 33.0 µM): 87% (active) | growth inhibition ([12]; at 100.0 µM): 97% (active) | growth inhibition ([13]; at 1.2 µM): 24% | growth inhibition ([13]; at 3.7 µM): 28% | growth inhibition ([13]; at 11.0 µM): 83% (active) | growth inhibition ([13]; at 33.0 µM): 96% (active) | growth inhibition ([13]; at 100.0 µM): 98% (active) | growth inhibition [14, 17]: 63% | growth inhibition [14, 18]: 97% (active) | growth inhibition ([14]; at 50.0 µM): 97% (active) | growth inhibition ([15]; at 1.2 µM): 8% | growth inhibition ([15]; at 3.7 µM): 28% | growth inhibition ([15]; at 11.0 µM): 53% | growth inhibition ([15]; at 33.0 µM): 89% (active) | growth inhibition ([15]; at 100.0 µM): 97% (active)

CC1=CN2C(c3ccccc3)=NON(c3ccc(C)cn3)C2C=C1 (stereo not drawn)
growth inhibition ([1]; at 1.2 µM): 2% | growth inhibition ([1]; at 3.7 µM): 4% | growth inhibition ([1]; at 11.0 µM): -3% | growth inhibition ([1]; at 33.0 µM): 1% | growth inhibition ([1]; at 100.0 µM): -7% | growth inhibition ([2]; at 1.2 µM): -3% | growth inhibition ([2]; at 3.7 µM): -3% | growth inhibition ([2]; at 11.0 µM): -3% | growth inhibition ([2]; at 33.0 µM): -3% | growth inhibition ([2]; at 100.0 µM): -5% | growth inhibition ([16]; at 1.2 µM): 6% | growth inhibition ([16]; at 3.7 µM): 1% | growth inhibition ([16]; at 11.0 µM): 0% | growth inhibition ([16]; at 33.0 µM): -2% | growth inhibition ([16]; at 100.0 µM): -11% | growth inhibition ([3]; at 1.2 µM): -2% | growth inhibition ([3]; at 3.7 µM): 0% | growth inhibition ([3]; at 11.0 µM): -2% | growth inhibition ([3]; at 33.0 µM): -1% | growth inhibition ([3]; at 100.0 µM): -3% | growth inhibition ([5]; at 1.2 µM): -3% | growth inhibition ([5]; at 3.7 µM): -2% | growth inhibition [5, 17]: -24% | growth inhibition ([5]; at 11.0 µM): -3% | growth inhibition ([5]; at 33.0 µM): -2% | growth inhibition [5, 18]: -21% | growth inhibition ([5]; at 50.0 µM): 19.8% | growth inhibition ([5]; at 100.0 µM): -4% | growth inhibition ([6]; at 1.2 µM): 4% | growth inhibition ([6]; at 3.7 µM): 0% | growth inhibition ([6]; at 11.0 µM): -4% | growth inhibition ([6]; at 33.0 µM): -2% | growth inhibition ([6]; at 100.0 µM): -9% | growth inhibition [7, 17]: -15% | growth inhibition [7, 18]: 20% | growth inhibition ([7]; at 50.0 µM): 18% | growth inhibition ([8]; at 1.2 µM): 2% | growth inhibition ([8]; at 3.7 µM): -2% | growth inhibition ([8]; at 11.0 µM): -4% | growth inhibition ([8]; at 33.0 µM): -2% | growth inhibition ([8]; at 100.0 µM): -7% | growth inhibition [9, 17]: -23% | growth inhibition [9, 18]: -17% | growth inhibition ([9]; at 50.0 µM): -12.7% | growth inhibition ([10]; at 1.2 µM): -2% | growth inhibition ([10]; at 3.7 µM): -2% | growth inhibition [10, 17]: -25% | growth inhibition ([10]; at 11.0 µM): -6% | growth inhibition ([10]; at 33.0 µM): -4% | growth inhibition [10, 18]: 10% | growth inhibition ([10]; at 50.0 µM): 46% | growth inhibition ([10]; at 100.0 µM): -4% | growth inhibition ([11]; at 1.2 µM): -7% | growth inhibition ([11]; at 3.7 µM): -7% | growth inhibition ([11]; at 11.0 µM): -10% | growth inhibition ([11]; at 33.0 µM): -13% | growth inhibition ([11]; at 100.0 µM): -7% | growth inhibition ([12]; at 1.2 µM): 0% | growth inhibition ([12]; at 3.7 µM): -2% | growth inhibition ([12]; at 11.0 µM): -3% | growth inhibition ([12]; at 33.0 µM): -1% | growth inhibition ([12]; at 100.0 µM): -4% | growth inhibition [14, 17]: -15% | growth inhibition [14, 18]: 50% | growth inhibition ([14]; at 50.0 µM): 1.65% | growth inhibition ([15]; at 1.2 µM): 3% | growth inhibition ([15]; at 3.7 µM): 3% | growth inhibition ([15]; at 11.0 µM): -1% | growth inhibition ([15]; at 33.0 µM): 1% | growth inhibition ([15]; at 100.0 µM): -7%
